Methyltransferases: Primary Screen for Target Class Profiling of Small Molecule Inhibitors of Methyltransferases. purified enzyme, MTase-Glo SAH luminescence; stronger effect = lower value. calls only at 40 µM. 3.9% of 25,000 active. AID 1745853, 2022; call rule not given here
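Each enzyme was assayed with SAM and its substrate. SAH formation detected by MTase-Glo luminescence; single-point 40 uM screen[…].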
MTase-Glo counter: counter-screen for methyltransferase inhibitors: coupling enzymes without methyltransferase. Potency, µM (titrated, usually from 57.3 µM), usual class: inhibitors. MTase-Glo coupled enzymes, SAH conversion luminescence, no MTase. shares compounds with Methyltransferases. AID 1745851. 6% of 180 active; active = well fitted inhibition curve with a large enough effect
Calls only; . = inactive; + = active, no number. This excerpt belongs to a sample that is enriched for hits.

SMILES	Methyltransferases	others
COc1cc(/C=C/C(=O)O[C@@H]2C[C@@](O)(C(=O)O)C[C@@H](O)[C@@H]2O)ccc1O	.
CC1CCCCC1NC(=O)C1(C)Cn2c(cc3occc32)C(=O)N1CCc1ccc(Cl)cc1 (configuration not stated)	.
CSc1ccc(CN2C(=O)c3cc(-c4ccccc4)nn3CC2(C)C(=O)NCc2ccccc2)cc1 (configuration not stated)	.
CCCn1c(=O)c2cc(F)ccc2n2c(SCC(=O)NC(C)CC)nnc12 (configuration not stated)	.
Cc1c(-c2ccc3c(c2)OCO3)oc2ccc(C(O)C(C)O)cc12 (configuration not stated)	.
CC(C)OCCCN1C(=O)c2cnn(-c3ccccc3)c2-n2cccc2C1C(=O)NC1CCCCCC1 (configuration not stated)	.
Cc1cc2c(cc3n2CC(C)(C(=O)NC2CCCCCCC2)N(Cc2ccccc2F)C3=O)o1 (configuration not stated)	.
CCOC(=O)c1cc2n(n1)CC(C)(C(=O)NCc1ccccc1OC)N(CCc1ccc(Cl)cc1)C2=O (configuration not stated)	.
N[C@@H](Cc1ccc(O)c(I)c1)C(=O)O	.
Cc1ccc([C@@H]2CN(c3cc(N4CCC(O)CC4)ncn3)C[C@H]2N(C)C)cc1	+	MTase-Glo counter=.
